Sampled rows, rich in hits. Any-hit rate of the full collection: about 12%.
HP1b binding inh: blocks HP1-beta chromodomain binding to methylated histone tails. 390,000 compounds, 0.56% hits. P83916. AID 540317. Potency, µM (titrated, usually from 114 µM), for the others: top-dose activity change, negative = inhibition, usual class: inhibitors. AlphaScreen HP1-beta / biotin-H3K9me3 peptide binding; note: nearly all actives have a fitted effect of over 70% in size
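AlphaScreen: HP1-beta (50 nM) preformed 30 min with biotin-H3(1-18)K9me3 peptide (50 nM) in PBS pH 7.4, 0.01% Tween-20. Compound added for 30 min at RT, then streptavidin donor/nickel chelate acceptor beads (10 ug/mL) for 30 min.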
TDP1 inh: blocks human tyrosyl-DNA phosphodiesterase 1. recombinant TDP1, AlphaScreen DNA substrate cleavage. 350,000 compounds, 0.28% hits. Potency, µM (titrated, usually from 130 µM), without a hit: top-dose activity change, negative = inhibition, actives largely listed as inhibitors. AID 485290; note: % is set by controls: 0 for no effect and ±100 for the full control effect; nearly all actives have a fitted effect of over 40% in size
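Recombinant human Tdp1 (E. coli-expressed, 1 nM final) preincubated with compounds 15 min at room temperature, then 5'-biotin/3'-phosphotyrosine-FITC DNA substrate (15 nM final) added for 5 min. AlphaScreen beads (10 ug/ml final) added 10 min; cleavage lowers signal.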
Sfp PPTase inh: blocks B. subtilis Sfp PPTase activity; 310,000 compounds, 3.5% hits; Q9F4F7; Potency, µM, for the others: largest response in the series, negative = inhibition, most hits filed as inhibitors; AID 1490; Biochemical Sfp PPTase activity, qHTS;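 note: the enzyme is Sfp with the accession as filed and its product quenches rhodamine fluorescence; 0% = enzyme reaction without inhibitor and -100% = no enzyme wells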
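Compounds were incubated with enzyme (final 15 nM) for 15 min at room temperature before substrate addition started the reaction. Fluorescence at 525 nm excitation, 598 nm emission was recorded immediately and after 30 minutes.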
G9a inh: inhibitors of human histone lysine methyltransferase G9a. Q96KQ7. G9a H3K9 monomethylation, AlphaScreen, 2 h. Potency, µM (series often up to 102 µM), without a hit: at the top dose activity, negative = inhibition, usual class: inhibitors. 350,000 compounds, 8.8% hits. AID 504332; note: % is set by controls: 0 for no effect and ±100 for the full control effect; nearly all actives have a fitted effect of over 75% in size
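G9a (20 nM) was preincubated 15 min with compound, then reacted 2 h at room temperature with 500 nM biotin-H3K9 peptide and 20 µM SAM. Monomethyl-H3K9 detected by AlphaScreen using anti-H3K9me1 antibody.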
JMJD2A Tudor: inhibitors of human JMJD2A Tudor domain. 390,000 compounds, 4.4% hits. Potency, µM (titrated, usually from 114 µM), for the others: at the top dose activity change, negative = inhibition, usual class: inhibitors. O75164. AlphaScreen JMJD2A-Tudor / H3K4me3 peptide binding; note: % is set by controls: 0 for no effect and ±100 for the full control effect; nearly all actives have a fitted effect of over 50% in size
Target sequence (O75164 whole entry, looked up, the tested form may be a part): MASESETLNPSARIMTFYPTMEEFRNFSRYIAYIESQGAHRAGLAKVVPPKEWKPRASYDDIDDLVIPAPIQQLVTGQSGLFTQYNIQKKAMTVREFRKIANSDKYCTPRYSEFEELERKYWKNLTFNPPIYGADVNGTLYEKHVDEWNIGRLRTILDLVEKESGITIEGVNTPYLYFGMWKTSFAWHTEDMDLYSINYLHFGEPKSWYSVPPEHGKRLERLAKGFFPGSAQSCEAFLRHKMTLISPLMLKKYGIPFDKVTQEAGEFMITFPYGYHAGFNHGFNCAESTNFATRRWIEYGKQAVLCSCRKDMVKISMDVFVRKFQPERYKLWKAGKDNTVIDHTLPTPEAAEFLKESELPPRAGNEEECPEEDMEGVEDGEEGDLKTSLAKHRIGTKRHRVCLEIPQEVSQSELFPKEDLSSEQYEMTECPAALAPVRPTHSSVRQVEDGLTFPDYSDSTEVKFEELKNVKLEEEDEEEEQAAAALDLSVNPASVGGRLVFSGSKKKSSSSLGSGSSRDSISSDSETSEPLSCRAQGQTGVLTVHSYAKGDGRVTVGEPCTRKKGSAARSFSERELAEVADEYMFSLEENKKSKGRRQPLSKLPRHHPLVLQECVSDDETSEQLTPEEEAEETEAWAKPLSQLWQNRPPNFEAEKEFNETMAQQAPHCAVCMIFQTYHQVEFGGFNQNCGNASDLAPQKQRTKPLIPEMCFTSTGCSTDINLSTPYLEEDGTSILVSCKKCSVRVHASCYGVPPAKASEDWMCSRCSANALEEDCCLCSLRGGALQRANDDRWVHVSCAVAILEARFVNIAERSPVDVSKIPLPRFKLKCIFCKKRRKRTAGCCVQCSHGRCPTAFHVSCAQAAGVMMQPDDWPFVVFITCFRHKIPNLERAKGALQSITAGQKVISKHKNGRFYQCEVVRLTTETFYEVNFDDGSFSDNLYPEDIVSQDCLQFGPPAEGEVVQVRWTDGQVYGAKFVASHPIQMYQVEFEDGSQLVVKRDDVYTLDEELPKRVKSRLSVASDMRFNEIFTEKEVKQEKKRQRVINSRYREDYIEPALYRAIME
BAZ2B block: BAZ2B (human) inhibition. AlphaScreen BAZ2B-H3K14Ac peptide displacement. Q9UIF8. 360,000 compounds, 4.4% hits. Potency, µM (doses to about 114 µM), without a hit: at the top dose activity change, negative = inhibition, usual class: inhibitors; note: % is set by controls: 0 for no effect and ±100 for the full control effect; nearly all actives have a fitted effect of over 60% in size
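BAZ2B 50 nM plus b-H3(5-23)K14Ac 50 nM, PBS pH 7.4/0.01% Tween-20, 30 min RT; compound added (max 110 uM), 30 min RT; streptavidin donor/Ni-chelate acceptor beads 10 ug/mL final, 20 min dark; AlphaScreen read.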
Active calls of the source: *; [ ] = remark or other dose. Calls come from the whole dose curve; as a rule, active = well fitted curve in the direction sought with a large enough effect; inconclusive = small, poorly fitted or top-dose-only effect, or another doubt; inactive = no such curve, though single readings can be large; an effect the other way counts as inactive or inconclusive. Potency is the fitted concentration of half-maximal effect.

`Cc1ccc(NS(=O)(=O)c2cc3c(cc2F)NC(=O)CC3)cc1C` gave TDP1 inh 0% and JMJD2A Tudor -7%.
Screening Nc1nc2c(s1)CC(c1ccccc1)CC2 (centres undefined) returned HP1b binding inh -2%, TDP1 inh 5%, Sfp PPTase inh 2%, G9a inh 50µM*, JMJD2A Tudor 5%[11.4 µM] and BAZ2B block inconclusive.
`CN1CCN(C(=O)c2cc3sccc3n2CC(=O)c2ccccc2)CC1` gave HP1b binding inh 15%, TDP1 inh 5%, Sfp PPTase inh 1%, G9a inh 2%, JMJD2A Tudor -16% and BAZ2B block -4%.
Screening C=CCn1c(C(CC)CC(C)(C)O)n[nH]c1=S (centres undefined) returned TDP1 inh -5%, Sfp PPTase inh -12%, G9a inh -2%[59 µM], JMJD2A Tudor -16% and BAZ2B block -39%.
`C[C@H](CO)N1C[C@H](C)[C@@H](CN(C)Cc2ccncc2)Oc2c(NC(=O)Cc3ccccc3)cccc2C1=O` gave HP1b binding inh 40%, TDP1 inh 2% and JMJD2A Tudor -18%.
`Cc1ccc(C(OCC(C)(C)C[N+](C)(C)C)c2ccccc2)cc1` (centres undefined) gave HP1b binding inh 17%, TDP1 inh 4%, Sfp PPTase inh 45µM*, G9a inh 35%[59 µM], JMJD2A Tudor 22µM* and BAZ2B block -10%.
`CC1(C)CC(=O)C2=C(C1)c1c(ccc3ccccc13)NC2c1ccco1` (centres undefined) gave HP1b binding inh 5%, TDP1 inh -14%, Sfp PPTase inh -24%, G9a inh 50µM*, JMJD2A Tudor inconclusive and BAZ2B block inconclusive.
CNC(=S)N(Cc1ccc(OC)cc1)C1CC(=O)N(c2ccc(C(=O)OC)cc2)C1=O (centres undefined) was read as TDP1 inh 5%, Sfp PPTase inh -14%, G9a inh 40µM* and BAZ2B block 12%.
`O=c1c(O)c(-c2cccc(O)c2)oc2ccccc12` gave TDP1 inh -5%[56.1 µM] and Sfp PPTase inh 45µM*.
For COc1ccc(N2CCN(C(C)C(=O)N3CCc4ccccc43)CC2)cc1 (centres undefined) the results were HP1b binding inh inconclusive, TDP1 inh 8%[0.0935 µM], Sfp PPTase inh 1%, G9a inh 40µM*, JMJD2A Tudor inconclusive and BAZ2B block inconclusive.
Screening O=C(C1=C[C@H](c2csc3ccccc23)C[C@H](OCCCCO)O1)N1CCN(Cc2ccccc2)CC1 returned HP1b binding inh 5%, TDP1 inh 0%, Sfp PPTase inh inconclusive, G9a inh inconclusive, JMJD2A Tudor inconclusive and BAZ2B block 50µM*.
Cc1ccc(Cn2ncc3c(N4CCN(c5ccc(C)cc5)CC4)ncnc32)cc1 was read as HP1b binding inh 27%, TDP1 inh 4%, Sfp PPTase inh 5%, G9a inh inconclusive, JMJD2A Tudor -17% and BAZ2B block -6%.
`CCOC(=O)CSc1nc(N)c(C#N)c(-c2ccc(OC)cc2)c1C#N` gave HP1b binding inh 58%, TDP1 inh 2%, Sfp PPTase inh -12%, G9a inh 50µM*, JMJD2A Tudor 6% and BAZ2B block 7%.
Screening CC(C)CN(C(=O)CSc1nncn1-c1ccccc1)c1c(N)n(CC(C)C)c(=O)[nH]c1=O returned HP1b binding inh 34%, TDP1 inh -1%, Sfp PPTase inh -2%, G9a inh 18%[59 µM], JMJD2A Tudor -6% and BAZ2B block -1%.
`CCOc1cc(/C=C(\C#N)C(=O)Nc2ccc(C)cc2)ccc1OCc1cc(=O)n2nc(CC)sc2n1` gave HP1b binding inh 15%, TDP1 inh 12%, G9a inh -6%[59 µM], JMJD2A Tudor -20% and BAZ2B block 1%.
`O=C(COc1ccccc1Cl)Nc1ccc(N2CCN(C(=O)c3ccccc3)CC2)cc1` gave HP1b binding inh -2%, TDP1 inh 5%, Sfp PPTase inh -11%, JMJD2A Tudor inconclusive and BAZ2B block inconclusive.
Cc1ccc(C2=CC(c3ccc(C)cc3)n3ncnc3N2)cc1 (centres undefined) was read as HP1b binding inh 56% and JMJD2A Tudor -17%.
Screening Cc1cn2c(=O)cc(COC(=O)c3cccc(NC(=O)c4ccc(C(C)(C)C)cc4)c3)nc2s1 returned HP1b binding inh 11%, TDP1 inh 1%, G9a inh 8%[59 µM], JMJD2A Tudor -14% and BAZ2B block -2%.
Screening CN(CC(=O)NCc1ccc(F)cc1)S(=O)(=O)c1ccc2c(c1)c(=O)n(C)c(=O)n2C returned HP1b binding inh 15%, TDP1 inh 4%, Sfp PPTase inh 12%, G9a inh 3%, JMJD2A Tudor -20% and BAZ2B block -42%.
For CCOC(=O)C1=C(C)N(C[C@@H]2CC[C@@H](Cc3ccc(-c4ccccc4)cc3)O2)C(=O)NC1c1ccc(C(F)(F)F)cc1 (some centres undefined) the results were HP1b binding inh 12%, TDP1 inh 1%[56.1 µM] and JMJD2A Tudor -35%.
`CCOC(=O)c1sc2ncnc(N3CCN(c4ccc(OC)cc4)CC3)c2c1C` gave HP1b binding inh inconclusive, TDP1 inh 4%, Sfp PPTase inh inconclusive, G9a inh 13µM*, JMJD2A Tudor inconclusive and BAZ2B block inconclusive.
`CCOC(=O)NC(=O)COC(=O)c1ccc(Sc2ncn[nH]2)c([N+](=O)[O-])c1` gave HP1b binding inh 1%, TDP1 inh 1%, Sfp PPTase inh 0%, G9a inh 20µM*, JMJD2A Tudor -31% and BAZ2B block 79µM*.
Screening O=C(NCCCn1ccnc1)C(=O)NCC1OCCN1S(=O)(=O)c1ccccc1 (centres undefined) returned HP1b binding inh 33%, TDP1 inh 0%, Sfp PPTase inh 9%, G9a inh 19%, JMJD2A Tudor inconclusive and BAZ2B block 22µM*.
Cc1ccc(OC(C)C(=O)N/N=C/c2ccccn2)cc1 (centres undefined) was read as HP1b binding inh 39%, TDP1 inh 2%, Sfp PPTase inh -55%, G9a inh 1.4µM*, JMJD2A Tudor -9% and BAZ2B block 71µM*.
Nc1nc(SCc2ccccc2)c2[nH]cnc2n1 was read as HP1b binding inh 26%, TDP1 inh 1%, Sfp PPTase inh 14%, G9a inh 5%, JMJD2A Tudor -18% and BAZ2B block 3%.
Screening CN(C)c1ccc(-c2nc(-c3cccs3)c(-c3cccs3)[nH]2)cc1 returned HP1b binding inh -21%, TDP1 inh 12%, G9a inh 8.9µM*, JMJD2A Tudor inconclusive and BAZ2B block inconclusive.
For C/C=C/C(=O)OCC(=O)Nc1ccc(OC)c(Cl)c1 the results were HP1b binding inh 12%, TDP1 inh 0%, Sfp PPTase inh 15%, G9a inh 24%[59 µM], JMJD2A Tudor -12% and BAZ2B block 8%.
